For 15 compounds, growth results are on record in PubChem BioAssay (NCI).

Holding throughout (assay): NCI-60 one-dose screen, 48 h (100 = growth as untreated, 0 = no growth, -100 = all killed)
Details in all cases: 10 µM unless noted

Test [1] has as its system NCI-H23 lung.
Test [2] has as its system NCI-H226 lung.
Test [3] concerns NCI-H322M lung.
Test [4] concerns NCI-H460 lung.
Test [5] relates to HOP-92 NSCLC.
Test [6] concerns NCI-H522 lung.
Test [7] deals with A549/ATCC NSCLC.
In test [8] the test system is 786-0 renal.
Test [9] concerns COLO 205 colon.
For test [10], the system named is DU-145 prostate.
For test [11], the system named is K-562 leukemia.
Test [12] relates to MALME-3M melanoma.
Test [13] concerns MDA-MB-231 breast.
In test [14] the test system is RXF 393 renal.
Test [15] has as its system SF-268 CNS.
The test system of test [16] is SF-295 CNS.
For test [17], the system named is SF-539 CNS.
In test [18] the test system is UACC-257 melanoma.
Test [19] has as its system M14 melanoma.
Test [20] concerns HOP-62 NSCLC.

SMILES strings stand for the structures. About 83,000 compounds went through this panel and 20% of them were active in at least one assay; those are over-represented in the sample as a whole.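 Method: cells in 96-well plates; compound added at one concentration; 48 h incubation; percent growth measured; values under 10 scored active.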 A number with no mark means an inactive call. Active and inactive are the calls of the source.

With `CN1CC[C@@H]2[C@@]3(C)CC[C@H](O)C(C)(C)[C@@H]3CC[C@@]2(C)[C@]2(C)CC[C@@]3(CO)CCC(C)(C)C[C@@H]3C12` (stereo not given in full), the growth is 90.7% in test [1]; 94.4% in [2]; 98.8% in test [3]; 98.3% in test [4]; 66.8% in [5]; 98% in [6]. Moreover, the growth is 86% in [7]; 80.7% in [8]; -2.47% (active) in test [9]; 103% in test [10]; 21.5% in [11]; 84.3% in [12]. In addition, the growth in [13] is 85%; in test [14], 77.2%; in [15] it was 96.7%; in [16], 104%; in [17], 74.9%; in [18], 49.1%. The growth in test [19] is 58.6%.

As to `COc1cccc2c1[C@H](OC)[C@]13O[C@@]1(C2=O)[C@H](O)[C@H](C)[C@@](O)(C(=O)[C@@H]1O[C@H]1C)[C@@H]3O`, the growth is -63.9% (active) in test [1]; -54.4% (active) in test [2]; 1.69% (active) in test [3]; -33.2% (active) in test [4]; -16.8% (active) in test [5]; -31.9% (active) in test [6]. Also, the growth in test [7] was -16.7% (active); in [8], -16.9% (active); in test [9], -44.9% (active); in test [10] it was -20.6% (active); in test [11] it was -27% (active); in test [12], -56.7% (active). The growth is -1.86% (active) in test [13]; -77.3% (active) in test [14]; -24.7% (active) in [15]; -21.8% (active) in test [16]; -29% (active) in [17]; -28.3% (active) in [18]. In test [19], the growth was -89.7% (active).

As for `CCOC(=O)c1ccc(NC2=C(Cl)C(=O)c3nc(C)ccc3C2=O)cc1`, the growth in [2] is 85.5%; in test [3] it was 96.7%; in test [20], 113%; in test [4] it was 79.3%; in test [5], 103%; in test [6], 24.1%. Also, the growth in [7] was 94.3%; in test [8], 55.5%; in test [9] it was 58.9%; in test [10], 91%; in [11] it was 7.29% (active); in test [12], 11.7%. Further, the growth is 77.4% in test [13]; 45.6% in test [14]; 70.8% in [15]; 65% in [16]; 54.3% in test [17]; 44.2% in test [18]. In test [19], the growth was 52.4%.

Consider `O=C(CN1CCN(c2cc(=O)[nH]c3ccc(F)cc23)CC1)N(c1ccccc1)c1ccccc1`, for which the growth was 103% in [2]; 104% in test [3]; 102% in test [20]; 104% in test [4]; 98.4% in test [5]; 98.3% in [6]. Further, the growth in [7] is 115%; in test [8], 96%; in test [9], 115%; in [10], 107%; in test [11] it was 94.9%; in test [12], 100%. Further, the growth in test [13] is 98.1%; in test [14], 103%; in test [15], 99.8%; in test [16], 107%; in [17] it was 101%; in [18], 106%. In addition, the growth in [19] is 105%.

Take `C#C[C@]1(O)CC[C@H]2[C@@H]3CC=C4c5sc(N(C)c6ccccc6)nc5CC[C@]4(C)[C@H]3CC[C@@]21C`: the growth is 96.4% in [2]; 103% in test [3]; 101% in test [20]; 61.9% in test [4]; 139% in [5]; 87.2% in test [6]. Also, the growth in test [8] is 57.1%; in test [10], 95.4%; in test [11], 2.88% (active); in test [12], 110%; in test [13], 98.6%; in test [14] it was 75.8%. In addition, the growth in [15] is 88%; in [16] it was 68.8%; in [17], 48.7%; in test [18], 90.8%; in test [19], 54.3%.

As for `Cc1ccc2c(n1)C(=O)C(Cl)=C(Nc1ccc(C(C)C)cc1)C2=O`, the growth in test [2] is 61.4%; in test [3], 84.4%; in test [4] it was 79.7%; in test [5], 17.1%; in test [6] it was -13.7% (active); in [7], 67.8%. Besides, the growth was 75.6% in test [8]; 111% in test [9]; 16.2% in test [10]; 0.714% (active) in test [11]; -33.9% (active) in test [12]; -41% (active) in [13]. Further, the growth in [14] is -93.6% (active); in test [15] it was 77.1%; in test [16] it was 82.8%; in test [17], 96.2%; in test [18], -70.3% (active); in [19], 25.6%.

As for `C=C(C)[C@@H]1CC[C@]2(C(=O)O)CC[C@]3(C)[C@H](CC[C@@H]4[C@@]5(C)C/C(=C/c6ccccn6)C(=O)C(C)(C)[C@@H]5CC[C@]43C)[C@@H]12`, the growth is 39.9% in test [2]; 44.3% in test [3]; 36.3% in [20]; 16.1% in [4]; 34.7% in test [5]; 24.1% in test [6]. Moreover, the growth in test [7] is 16.5%; in test [8] it was 51.1%; in test [9], 54.7%; in [10], 45.5%; in test [11], 29.3%; in [12], 72.5%. For the same compound, the growth in test [13] is 61.7%; in test [14] it was 62.1%; in [15], 51.5%; in [16], 34%; in test [17] it was 46.8%; in test [18], 46.5%. Also, the growth in [19] is 59%.

`COc1ccc(/C=N/NC(=O)c2c(N)nn(C)c2Nc2ccccc2)cc1Oc1ccccc1`: the growth in test [2] was 91.9%; in test [3], 89.4%; in test [20], 96.5%; in [4] it was 102%; in test [5], 51.3%; in test [6], 93.8%. For the same compound, the growth is 89.1% in [7]; 101% in test [8]; 117% in test [9]; 101% in test [10]; 88% in test [11]; 91.1% in test [12]. Besides, the growth was 94.9% in [13]; 87.1% in test [14]; 94% in test [15]; 90.4% in [16]; 95.7% in [17]; 96.9% in test [18]. Also, the growth in [19] was 101%.

In the case of `CC(Nc1c(C#N)cnc2ccc(-c3cncc(O)c3)cc12)c1ccccc1` (stereo not given), the growth was 2.59% (active) in [2]; -36.8% (active) in test [3]; 5.27% (active) in test [20]; 0.377% (active) in test [4]; -3.64% (active) in [5]; -43.4% (active) in [6]. Moreover, the growth in test [7] was 15.9%; in test [8], -1.52% (active); in [9], 57.6%; in test [10] it was 3.93% (active); in test [11], 15.3%; in [12] it was -34.1% (active). Further, the growth in test [13] was 14.4%; in [14], -24.6% (active); in [15], 2.54% (active); in [16] it was -13% (active); in [17] it was 0.714% (active); in test [18], 18.2%. The growth in test [19] is 4.07% (active).

For the compound `COc1cc(C(C)=C(c2ccc(OCCN(C)C)cc2)c2ccc(OCCN(C)C)cc2)ccc1F`, the growth in test [2] was 92.9%; in test [3], 96.6%; in test [20], 97.2%; in test [4], 106%; in test [5] it was 73.4%; in test [6] it was 99.7%. In addition, the growth in [7] was 113%; in test [8], 94.3%; in [10], 102%; in test [11], 93.3%; in test [12] it was 92.6%; in [13], 102%. Also, the growth in test [14] was 90.6%; in [15] it was 98.5%; in test [16], 100%; in test [17], 101%; in test [18], 111%; in test [19] it was 110%.

Regarding `COc1cc(C(=O)c2cc(C(C)=O)c3cccc(C)n23)cc(OC)c1OC`, the growth in [2] was 51.6%; in test [3], 69.2%; in test [20], 36.7%; in test [4] it was 16.1%; in [5], 33.5%; in [6], 19.3%. Besides, the growth was 47.1% in test [8]; 11% in test [9]; 68.3% in test [10]; 15.6% in [11]; 46.2% in test [12]; 37.4% in test [13]. Also, the growth is 46.6% in test [14]; 54% in test [15]; 17.9% in [16]; 46.8% in test [17]; 56% in test [18]; 5.73% (active) in [19].

For `O=S(=O)(NCCCNc1nccc(-c2[nH]c(-c3ccccc3)nc2-c2ccc(F)c(O)c2)n1)c1ccccc1`, the growth in test [2] is 99.4%; in test [3], 117%; in [20], 120%; in test [4], 87.3%; in test [5], 105%; in test [6], 91.2%. The growth in test [7] is 98.3%; in test [8] it was 113%; in [9] it was 95.5%; in [10] it was 113%; in [11], 60.6%; in test [12], -4.84% (active). Besides, the growth in [13] is 81.7%; in [14], 121%; in test [15], 90.7%; in test [16] it was 96.9%; in [17] it was 105%; in test [18], 22.4%. Moreover, the growth in test [19] was 27.8%.

As for `C#CCn1cc(/C=N/Nc2nc(-c3ccc(Br)cc3)cs2)c2ccccc21`, the growth was 94.7% in [2]; 93.6% in test [3]; 97.5% in test [20]; 97.3% in test [4]; 88.9% in [5]; 88.9% in test [6]. For the same compound, the growth in [7] was 97%; in test [8], 105%; in test [9] it was 115%; in [10], 114%; in test [11] it was 110%; in test [12] it was 100%. Further, the growth in test [13] was 95.8%; in test [14], 105%; in test [15], 108%; in test [16], 97.6%; in test [17] it was 93%; in test [18], 105%. The growth in test [19] is 93.9%.

`O=C(CCCCCCNC(=O)C(O)(O)C(F)(F)F)Nc1ncc(-c2ccc(Br)cc2)s1`: the growth was 4.5% (active) in test [2]; 12.2% in test [3]; -6.49% (active) in [20]; 0.631% (active) in test [4]; -23.3% (active) in test [5]; -44.9% (active) in test [6]. In addition, the growth in test [7] was -15.2% (active); in test [8], 14.9%; in [9], -55.9% (active); in [10], 3.81% (active); in [11], 11.8%; in test [12], 19.9%. Moreover, the growth in test [13] was 19.7%; in [14], -52.8% (active); in test [15] it was 1.89% (active); in test [16] it was -29.3% (active); in test [17], 12.1%; in test [18], 9.48% (active). The growth in test [19] was 8.94% (active).

As to `CCS(=O)(=O)Nc1ccc(C(=O)CC2(O)C(=O)Nc3ccccc32)cc1` (stereo not given), the growth in test [2] was 91.5%; in test [3] it was 98.4%; in [20] it was 94.6%; in [4] it was 105%; in test [5] it was 38.2%; in [6], 105%. In addition, the growth was 107% in [7]; 108% in test [8]; 93.8% in test [9]; 109% in test [10]; 93.5% in test [11]; 90.1% in test [12]. Also, the growth is 99.6% in test [13]; 115% in [14]; 97.3% in [15]; 102% in [16]; 96.1% in test [17]; 103% in test [18]. The growth in [19] was 105%.
